D3 ag: D3 dopamine receptor (human) agonism; actives 0.58% (n = 410,000); P35462; max activation, %; AID 652048; D3R DiscoveRx beta-arrestin cells, luminescence, 90 min; in the data active means max activation above about 30%
Target sequence (P35462 whole entry, looked up): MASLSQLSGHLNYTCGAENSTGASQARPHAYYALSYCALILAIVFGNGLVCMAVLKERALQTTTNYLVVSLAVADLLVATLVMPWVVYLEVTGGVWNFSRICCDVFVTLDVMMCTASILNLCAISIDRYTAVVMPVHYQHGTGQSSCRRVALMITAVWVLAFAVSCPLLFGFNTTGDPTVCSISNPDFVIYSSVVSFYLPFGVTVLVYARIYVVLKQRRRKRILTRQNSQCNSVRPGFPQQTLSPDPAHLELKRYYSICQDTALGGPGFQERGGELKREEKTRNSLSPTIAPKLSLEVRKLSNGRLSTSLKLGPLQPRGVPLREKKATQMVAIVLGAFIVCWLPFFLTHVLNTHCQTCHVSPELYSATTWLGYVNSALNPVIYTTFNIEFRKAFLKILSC
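Agonist mode: compounds and dopamine controls were applied to plated cells for 90 min at 37 degrees C after an overnight attachment at 1500 cells/well. Luminescent read-out followed 30 - 60 minutes at room temperature with DiscoveRx detection reagent.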
DRD3 antagonist: blocks the human D3 dopamine receptor | D3R cells, DiscoveRx beta-arrestin luminescence, antagonist mode; active compounds read low | max response, negative = inhibition, % | P35462 | actives 2.5% (n = 360,000) | AID 652054; in the data active means max response below about -50%; inconclusive means no clear call, values can overlap the other calls
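Cells plated overnight at 1500 cells/well, then exposed to library compounds with dopamine controls for 90 minutes at 37 degrees C. DiscoveRx reagent added for 30–60 minutes at room temperature; luminescence read, quantitative HTS format.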
D1 PAM: potentiators of human D1 dopamine receptor. AID 504651. HEK293 TREx D1 cells, calcium flux, dopamine EC20 potentiation. actives 0.036% (n = 360,000). P21728. potentiation, % at 10 µM; in the data active means potentiation above about 30%
D1 agonist: agonists of human D1 dopamine receptor. P21728. HEK293 T-REx D1 cells, calcium flux, agonist mode. activation, % at 2 µM. actives 1% (n = 360,000). AID 504660; in the data active means activation above about 30%
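Inducible HEK293 T-REx D1 cells, force-coupled to calcium signalling, were plated at 4000 cells/well with tetracycline and held overnight at 30 C. After no-wash calcium dye loading, compound-evoked calcium rise over 180 s flagged agonists.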
D1 antag: human D1 dopamine receptor antagonism; P21728; HEK293 TREx D1 cells, calcium flux, dopamine EC80; active compounds read low; activity change, negative = inhibition, % at 10 µM; actives 3.2% (n = 360,000); in the data active means activity change below about -30%
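Antagonism measured as reduced calcium response to an EC80 dopamine addition following 180 s compound pre-read; cells were inducible HEK293 Trex D1 plated overnight at 30 C, read kinetically at 1 cycle/sec.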
A number is an active result; i = inactive; ? = inconclusive; nt = not tested or not shown; ! = a repeat was not active. Rows were chosen to be rich in hits. Some 6% of all compounds tested hit in one or more screens of this group.

SMILES | D3 ag | DRD3 antagonist | D1 PAM | D1 agonist | D1 antag
CCn1nc(C)cc1C(=O)N1CCCC(N2CCN(c3cccc(Cl)c3)CC2)C1 (stereo unspecified) | nt | nt | i | i | -54
COc1ccc(OC)c(NC(=O)Cn2c(=O)cc(C)c3c(C)nn(-c4cccc(Cl)c4C)c32)c1 | i | nt | i | i | i
COC(=O)c1ccc(COc2cc(O)c3c(c2)OC(C)(C)CC3=O)cc1 | i | i | i | i | -34.7
Cc1ccc(-n2ncc3c(N4CCN(Cc5ccccc5)CC4)ncnc32)cc1 | i | nt | i | i | i
O=C1CC(C(=O)N2CCc3ccccc32)CN1c1ccccc1 (stereo unspecified) | i | i | i | i | -31
O=C(/C=C/c1ccc(Cl)cc1)c1ccc([N+](=O)[O-])o1 | i | -101 | i | i | i
Cc1cc2c(=O)[nH]c(Cc3ccccc3)nc2s1 | i | i | i | i | -41
O=C(Nc1ccc2[nH]ncc2c1)c1ccccc1Cl | i | i | i | i | i
O=C(Nc1cccc2cccnc12)OCc1ccccc1 | nt | nt | i | i | i
COc1cc(C(=O)OCCc2cc3ccccc3c(=O)o2)cc(OC)c1OC | 34 | i | i | i | nt
Oc1ccc(C23CCCC2C2(CCCC2)c2ccc(O)cc2O3)c(O)c1 (stereo unspecified) | i | i | nt | 152 | i
Cc1cccc(CNC(=O)c2cc3cc(S(=O)(=O)N4CCCCC4)ccc3n2C)c1 | i | nt | i | i | -46
CC(C)CNC(=O)C(=O)NCCC1CCCCN1S(=O)(=O)c1cccs1 (stereo unspecified) | i | i | i | i | i
Cc1cc(C)c(S(=O)(=O)c2ccc(Cl)cc2)c(=O)[nH]1 | i | i | i | i | i
Cc1cccc(N2CCN(S(=O)(=O)c3ccc4c(c3)NC(=O)CS4)CC2)c1C | i | i | i | i | i
COc1cccc(-c2nc(SCC(=O)NC3CCCC3)c(-c3ccc(F)cc3)[nH]2)c1 | i | nt | i | i | i
CCOc1ccc(OCc2ccc(C(=O)N3CCCC(C)C3)cc2)cc1 (stereo unspecified) | i | i | i | i | -30
Cc1ccc(C(=O)Nc2c(-c3ccc(Cl)cc3)[nH][nH]c2=O)cc1 | i | -69.9 | nt | nt | nt
C=CCn1c(Cc2nc3ccc(Cl)cc3[nH]2)n[nH]c1=S | i | i | i | i | i
S=C(NCc1ccc(Cl)cc1Cl)NC1CCCCC1 | i | i | i | 30 | -33
Cc1ccc2c(nc3s/c(=C\c4ccc(-c5ccccc5C(=O)O)o4)c(=O)n32)c1C | i | i | i | 191 | i
CCC1(CC)CNC(=O)NC1 | i | i | nt | nt | nt
N#Cc1c(-c2cccc(Cl)c2)[nH]c(=S)[nH]c1=O | i | i | i | i | i
COc1ccc(-c2sc3ccc(OC)cc3c2C#Cc2cncn2C)cc1 | 34 | i | nt | nt | nt
CC1(C)CN=C(N(C(=O)Nc2ccccc2)c2ccccc2F)S1 | 31 | i | i | i | i
SMILES | D3 ag | DRD3 antagonist | D1 PAM | D1 agonist | D1 antag
COc1ccc(C)cc1NC(=O)C1CCN(S(=O)(=O)c2c(C)noc2/C=C/c2ccco2)CC1 | i | nt | i | i | i
O=C(CCn1ccc2cc(S(=O)(=O)N3CCCC3)ccc21)NCc1cccc(F)c1 | i | i | i | i | -33!
Cc1nn(-c2ccccc2)c(Cl)c1C(=O)N1CCN(c2ncnc3c2cnn3-c2ccccc2)CC1 | 40.7 | i | i | i | i
C=C(C)C1CC=C(C)CC1 (stereo unspecified) | i | nt | nt | nt | nt
Cc1c(N)nc([C@H](CC(N)=O)NC[C@H](N)C(N)=O)nc1C(=O)N[C@H](C(=O)N[C@H](C)[C@@H](O)[C@H](C)C(=O)N[C@H](C(=O)NCCc1nc(-c2nc(C(=O)NCCCCN=C(N)N)cs2)cs1)[C@@H](C)O)[C@@H](O[C@@H]1O[C@@H](CO)[C@@H](O)[C@H](O)[C@@H]1O[C@H]1O[C@H](CO)[C@@H](O)[C@H](OC(N)=O)[C@@H]1O)c1cnc[nH]1 | i | nt | nt | nt | nt
Cc1nn(CC(=O)Nc2cccc(C(F)(F)F)c2)c(=O)c2nn(-c3ccccc3)c(C)c12 | i | nt | i | i | i
Cc1ccc(NC(=O)CSc2nc(-c3ccco3)cc(C(F)(F)F)n2)cc1 | i | nt | i | i | -35
COc1ccc(OC)c(C2C(C(=O)c3cccs3)=C(O)C(=O)N2c2cc(C)on2)c1 (stereo unspecified) | i | -69 | i | i | i
CCN(C(=O)CSc1ncccn1)c1c(N)n(Cc2ccccc2)c(=O)[nH]c1=O | i | i | i | i | i
COc1ccc(OCCOCCN2CCc3ccccc3C2)cc1 | i | -50.7 | i | i | i
COCCCNC(=O)C1CCCN(c2nn3cc(-c4ccc(C)cc4)nc3s2)C1 (stereo unspecified) | i | nt | i | i | i
CCCSc1nsc(NC(=O)Nc2ccc(F)cc2F)n1 | i | i | i | 33 | -60
Cc1ccc(CN2c3ccccc3-c3nc(SCC(=O)NCc4ccccc4)ncc3S2(=O)=O)cc1 | i | nt | i | i | i
COc1ccc(CCNC(=O)CCCn2c(=O)c3ccccc3n(Cc3cccc(Cl)c3)c2=O)cc1OC | i | nt | i | i | i
Cc1cc(Cn2nc(C(=O)NCc3cccc(C(F)(F)F)c3)cc2-c2ccccc2)on1 | i | -59.9 | i | i | i
O=C(CCS(=O)(=O)c1nc(-c2ccc3c(c2)OCO3)cc(C(F)(F)F)n1)Nc1ccc(Br)cc1 | i | nt | i | i | i
COc1ccccc1CNC(=O)CCC1N=C2c3ccccc3N=C(SCc3ccc(Cl)cc3)N2C1=O (stereo unspecified) | i | nt | i | i | i
Cc1c(C(=O)OCC(C)C)[nH]c2c1C(=O)CC(c1ccco1)C2 (stereo unspecified) | i | -53 | i | i | i
COc1ccc(N2CCN(C(=O)c3cn(CC4CCCCC4)nn3)CC2)cc1 | i | i | i | i | -34.1
COc1ccc(CCCc2nnc(SCC(=O)Nc3ccc(F)cc3)o2)cc1C | i | nt | i | i | -50
CC(=O)Nc1ccc(OS(=O)(=O)c2c(C)cc(C)cc2C)cc1 | i | i | i | i | -66
CCN1C/C(=C/c2ccc(OC)c(O)c2)C(=O)/C(=C/c2ccc(OC)c(O)c2)C1 | i | ? | i | i | i
SC(COCc1ccccc1)CN1CCN(Cc2ccc3c(c2)OCO3)CC1 (stereo unspecified) | i | -55.2 | i | i | i
CC(OC(=O)c1cnccn1)C(=O)Nc1nc(-c2cccc([N+](=O)[O-])c2)cs1 (stereo unspecified) | i | i | i | i | -32
COc1ccc(CN2CCN(Cc3c[nH]c4ccccc34)CC2)cc1 | i | ? | i | i | i
SMILES | D3 ag | DRD3 antagonist | D1 PAM | D1 agonist | D1 antag
Cc1ccc(OCCn2c(C3CC(=O)N(Cc4ccc(F)cc4)C3)nc3ccccc32)c(C)c1 (stereo unspecified) | i | nt | i | i | i
O=C(NCc1ccco1)C(c1ccncc1)N(C(=O)Cn1nnc2ccccc21)c1ccccc1F (stereo unspecified) | i | i | i | i | i
O=C(Nc1c2c(nn1-c1cccc(Cl)c1)CS(=O)C2)c1ccc2c(c1)OCO2 (stereo unspecified) | i | i | i | i | -36
Cc1ccc2ncccc2c1N | i | i | i | i | -63
NC[C@@H]1CC[C@@H](N)[C@@H](O[C@H]2[C@H](O)[C@@H](O[C@H]3O[C@H](CO)[C@@H](O)[C@H](N)[C@H]3O)[C@H](N)C[C@@H]2N)O1 | i | nt | nt | nt | nt
Cn1nnnc1Sc1ncnc2scc(-c3cccc(N)c3)c12 | nt | nt | i | i | i
COc1ccc(NC(=O)c2sc3nc(-c4ccc(OC)cc4)cc(C(F)(F)F)c3c2N)cc1 | i | nt | i | i | i
CN1C(=O)c2cccc3c(Br)ccc(c23)C1=O | i | i | nt | nt | nt

Assay outcomes as filed in PubChem BioAssay.
